Out of some 410,000 compounds screened, about 310 (0.076%) were called active. Roughly 2% stayed inconclusive and do not appear here. The call rests on the fitted dose curve; in most records, active means well fitted activation curve with a large enough effect; inconclusive means small, poorly fitted or top-dose-only effect, or another doubt; inactive means no such curve, though single readings can be large or run the other way. The list comes from a sample in which actives are over-represented; it also holds similar structures and randomly drawn compounds. Where a call stands in place of a potency, no number is given.

This note sets out measurements from PubChem BioAssay AID743266 (National Center for Advancing Translational Sciences (NCATS), 2014).
Potency means the concentration at half of the fitted maximal effect.

Chain of Parathyroid hormone/parathyroid hormone-related peptide receptor (Homo sapiens) (Q03431 whole entry, looked up): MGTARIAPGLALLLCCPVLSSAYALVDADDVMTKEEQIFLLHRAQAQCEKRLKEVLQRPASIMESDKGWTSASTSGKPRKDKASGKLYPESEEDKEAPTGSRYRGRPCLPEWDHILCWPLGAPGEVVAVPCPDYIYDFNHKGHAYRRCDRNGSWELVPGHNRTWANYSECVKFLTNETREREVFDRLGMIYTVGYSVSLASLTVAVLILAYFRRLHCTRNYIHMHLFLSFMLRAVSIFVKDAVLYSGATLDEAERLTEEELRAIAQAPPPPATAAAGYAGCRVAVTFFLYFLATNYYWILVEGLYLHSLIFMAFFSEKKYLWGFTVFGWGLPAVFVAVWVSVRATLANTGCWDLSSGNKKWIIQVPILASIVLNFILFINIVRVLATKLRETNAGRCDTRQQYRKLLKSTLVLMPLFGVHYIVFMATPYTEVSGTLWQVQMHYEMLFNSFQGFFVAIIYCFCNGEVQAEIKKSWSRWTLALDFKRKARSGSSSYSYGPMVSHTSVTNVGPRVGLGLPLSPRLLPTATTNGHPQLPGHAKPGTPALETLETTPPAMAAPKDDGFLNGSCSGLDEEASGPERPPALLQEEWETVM

The assay deals with Parathyroid hormone/parathyroid hormone-related peptide receptor (Homo sapiens) (UniProt Q03431). The experiment in a line: qHTS for PTHR1 Agonists: Primary Screen. Further: nearly all actives have a fitted effect of over 55% in size. To be noted: HEK293 GP2 PTHR1 cells, GloSensor cAMP luminescence, 1 h; series mostly up to 115 µM. From the text:
The goal of the proposed studies is to discover new compounds that act as potent agonists on the parathyroid hormone receptor type-1 (PTHR1). The PTHR1 plays critical roles in maintaining blood calcium and phosphate levels, as well as in controlling bone remodeling. PTHR1 agonists could thus be useful for treating diseases such as hypoparathyroidism and osteoporosis. In the former disease, an agonist drug would help maintain normal blood calcium and phosphate levels under conditions of parathyroid hormone deficiency. In the latter disease, an agonist drug would stimulate new bone formation and thus reduce the risk of fracture, under conditions of bone fragility, as occurs in aging.
To that end, we performed a quantitative high-throughput screening (qHTS) of the Molecular Libraries Probe Centers Network (MLPCN) compound libraries at the NIH Chemical Genomics Center (NCGC) for the parathyroid hormone receptor type-1 (PTHR1) using a unique HEK-293-derived cell line (GP2) that expresses the PTHR1 and a glosensor cAMP reporter construct.
NIH Molecular Libraries Probe Production Centers Network [MLPCN]
NIH Chemical Genomics Center [NCGC]
Assay Submitter (PI): Thomas Gardella, Massachusetts General Hospital
4 microL are dispensed into a 1536-well micro plate to yield 3,000 cells/well. The plates are then incubated overnight, after which 4 microL of 0.5 mM of BIoTium Luciferin plus 0.5 mM IBMX are added. They are then incubated at 37 degree for one hour before 23 nL of compounds are added through pinning and then incubated at 37 degree again for another hour. After the plates are kept at room temperature for 15 min before they are read on the ViewLux to measure luminescence.
For orientation: Quantitative high-throughput screening tests each substance at several concentrations.
As for `Cc1c(C(=O)NCc2ccccc2Br)oc2ccc3c(c12)C(=O)CC(C)(C)O3`, the Potency entry was “inactive”. Then `CCc1nn(CC(=O)N2CCN(c3ccc(Cl)cc3)CC2)c(=O)c2cc3occc3n12`, with “inactive”; and `COc1ccccc1CN1CCC(CNC(=O)c2cnn(-c3cccc(Cl)c3)c2C2CCN(C(=O)OC(C)(C)C)CC2)CC1`, with “inactive”. Then `COC(=O)c1cc(NC(=O)c2sc3ccccc3c2Cl)cc(C(=O)OC)c1`, with “inactive”; and `Cc1cccc(-c2nc(SCC(=O)Nc3cc(C)on3)c3c(=O)n(C)c(=O)n(C)c3n2)c1`, with “inactive”.

As to `COc1ccc2c(c1)c(=O)c(C(=O)c1ccccc1)cn2CC(=O)Nc1ccc2c(c1)OCCO2`, the Potency result is “inactive”. Then `COc1ccc(OCCn2cc(C(=O)C3CCCCC3)c3ccccc32)cc1`, with “inactive”; and `CCCn1c2ccccc2c2cnn(CC(=O)NCCCN3CCCCC3CC)c(=O)c21` (centres undefined), with “inactive”; and `CCN(C(=O)Cn1cnc2sc(C)c(S(=O)(=O)N3CCN(c4ncccn4)CC3)c2c1=O)c1ccccc1F`, with “inactive”. In the case of `CCCC(=O)N1CCN(c2nc3c(OC)ccc(C)c3s2)CC1`, the Potency result is “inactive”. Take `COc1cc(Cl)c(NC(=O)C(NS(=O)(=O)c2cccs2)C(C)C)c(OC)c1` (centres undefined): the Potency result was “inactive”. On to `O=c1c2cccnc2n(Cc2cccc(F)c2)c(=O)n1Cc1ccccc1Cl`, for which the Potency result was “inactive”. As for `Cc1ccc(C)n1-c1nnc(N2CCC(C(=O)NCc3ccccc3Cl)CC2)s1`, the Potency entry was “inactive”.

As to `Cc1oc2ncnc(N3CCCCC3)c2c1C(=O)N1CCN(c2cccc(Cl)c2)CC1`, the Potency entry is “inactive”.

Regarding `Cc1cc(C)cc(NC(=O)CCCc2nc(-c3ccccc3Cl)no2)c1`, the Potency result was “inactive”. Then `COc1ccc(CNc2nc(-c3ccc(Cl)cc3)cc(C(F)(F)F)n2)cc1`, with “inactive”. As for `CCN(CC)C(=O)CSc1nc2cc3c(cc2c(=O)n1CCCC(=O)NCc1ccc2c(c1)OCO2)OCO3`, the Potency result was “inactive”. `O=C(NCCc1ccccc1)C(=O)NCC(c1ccco1)S(=O)(=O)c1ccccc1` (centres undefined): the Potency entry is “inactive”. Regarding `CSc1nc(-c2ccc(F)cc2)nc2c1Cc1c(CO)cnc(C)c1O2`, the Potency entry was “inactive”. For the molecule `COc1ccc(C2c3c(oc4ccccc4c3=O)C(=O)N2Cc2ccc3c(c2)OCO3)cc1` (centres undefined), the Potency entry is “inactive”. Take `COc1ccc(Cn2ccnc2SCC(=O)Nc2ccc3c(c2)OCO3)cc1`: the Potency entry was “inactive”. For `COc1ccc(OC)c(CNC(=O)CN2C(=O)CCn3nc(-c4cn(C)c5ccccc45)cc32)c1`, the Potency result is “inactive”. As to `COc1ccc2c(c1)c(N1CCCC1=O)c(C(=O)Nc1ccc(OC)c(Cl)c1)n2C`, the Potency entry is “inactive”. As to `O=C(CCS(=O)(=O)c1cc(Br)cc2c1N(C(=O)C1CC1)CC2)Nc1ccc(C(F)(F)F)cc1`, the Potency entry is “inactive”. As for `CCc1nc2sc3c(Cl)ncnc3c2c2c1CCCC2`, the Potency result was “inactive”. As to `CCOc1ccccc1CNC(=O)Nc1cn(CC(C)C)c(=O)c2ccccc12`, the Potency result was “inactive”. With `Cc1ccccc1CSc1nc2c([nH]c3ccccc32)c(=O)n1C`, the Potency entry is “inactive”. Then `O=C(Nc1ccc2nc(SCC(=O)N3CCc4ccccc43)sc2c1)c1ccccc1F`, with “inactive”; and `CCCCN(C)CCCNC(=O)CN1N=C(c2ccc(OC)cc2)CCC1=O`, with “inactive”. Consider `Cc1ccn2c(Nc3ccc4c(c3)OCCO4)c(-c3ccc(C)s3)nc2c1`, for which the Potency result is “inactive”. For the molecule `COC(=O)c1ccccc1NC(=O)c1ccc(COc2ccccc2Cl)o1`, the Potency result was “inactive”.

On to `Cc1ccccc1NC(=O)Cn1cc(C(=O)c2cccs2)c2ccccc21`, for which the Potency entry was “inactive”. `CN1CCN(C(CNC(=O)c2ccccc2F)c2ccc3c(c2)OCO3)CC1` (centres undefined): the Potency result was “inactive”.

Take `O=C(NC1CCCCC1)c1ccc(Cn2c(SCc3ccccc3)nc3cccnc32)cc1`: the Potency result is “inactive”.

For `Cc1ccccc1-c1nc(SCC(=O)N(C)c2ccccc2)c2c(=O)n(C)c(=O)n(C)c2n1`, the Potency result was “inactive”. On to `COc1ccc(CCNc2nc3c(-c4cccc(F)c4)nnn3c3ccccc23)cc1OC`, for which the Potency entry was “inactive”. Then `CCOc1ccc(N(Cc2ccccc2)C(=O)c2nc(S(C)(=O)=O)ncc2Cl)cc1`, with “inactive”. Consider `COc1ccc(-c2noc(CCC(=O)N(C)c3ccccc3C)n2)cc1`, for which the Potency result is “inactive”. Take `COc1ccc(CCNC(=O)c2nn(C)c3c2CSc2ccccc2-3)cc1OC`: the Potency result was “inactive”. Take `Cc1nn2c(=O)cc(COC(=O)CNC(=O)c3ccc(F)cc3)nc2s1`: the Potency result is “inactive”. For the molecule `Cn1c(=O)sc2cc(NS(=O)(=O)c3ccc(C(C)(C)C)cc3)ccc21`, the Potency result is “inactive”. On to `CCC(=O)N1CCc2cc(CNC(=O)Nc3ccccc3Cl)ccc21`, for which the Potency entry is “inactive”. Turning to `COc1ccccc1CNc1ccc(-c2nc(-c3ccccc3C)no2)cc1[N+](=O)[O-]`, the Potency result was “inactive”. Regarding `CC(C)CN(Cc1c(O)ccc2c(=O)c(-c3ccccc3)coc12)CC(C)C`, the Potency is 35.5 µM (active).

`CC1CCCN(c2cc3c(cc2F)c(=O)c(S(=O)(=O)c2cccc(Cl)c2)cn3Cc2ccccc2)C1` (centres undefined): the Potency entry was “inactive”. For the molecule `Cc1cc(C)cc(NS(=O)(=O)c2ccc(-c3cc(C)no3)s2)c1`, the Potency result is “inactive”.

For `COc1ccccc1N1CCN(CCCNC(=O)c2cnn(-c3ccccc3Cl)c2C2CCN(C(=O)OC(C)(C)C)CC2)CC1`, the Potency result was “inactive”. `COc1ccccc1C(=O)NCCn1cc(SCc2ccccc2Cl)c2ccccc21`: the Potency result was “inactive”. Then `Cc1ccc(C)c(N2CCN(c3ccc4cc(S(=O)(=O)N5CCC(C)CC5)ccc4n3)CC2)c1`, with “inactive”; and `CCCCC12CN3CC(C)(CN(C1)C3c1ccc(O)c(OC)c1)C2=O` (centres undefined), with “inactive”. On to `COc1ccc(-n2nc(C(=O)NCCc3ccc(Cl)cc3)c3c4ccccc4n(C)c3c2=O)cc1Cl`, for which the Potency result was “inactive”.

On to `Fc1ccc(-n2ncc3c(Nc4ccc(Oc5ccccc5)cc4)ncnc32)cc1`, for which the Potency result was “inactive”. In the case of `COc1ccc(OC)c(-n2nnc(-c3nc(-c4cc(OC)c(OC)c(OC)c4)no3)c2C)c1`, the Potency entry is “inactive”. Then `CCCCC(=O)OC1=CN(Cc2ccccc2)S(=O)(=O)c2ccccc21`, with “inactive”. With `Cc1ccc(NC(=O)CN2C(=O)CC(C)Sc3ccccc32)c(C)c1` (centres undefined), the Potency result was “inactive”. Then `CCCn1c2ccccc2c2cnn(CC(=O)N(C)c3ccccc3CC)c(=O)c21`, with “inactive”; and `CCC1=Nc2cc(C(=O)NCCCOC(C)C)ccc2Sc2ccc(C)cc21`, with “inactive”. As to `CCCn1c2ccccc2c2cnn(CC(=O)NCC3CCN(Cc4ccc(C)cc4)CC3)c(=O)c21`, the Potency entry is “inactive”. In the case of `Cc1ccc(C(=O)Nc2c(C(=O)NC(C)(C)C)oc3ccccc23)cc1`, the Potency entry was “inactive”.
